Hit rate of the full screen: of about 2,100 compounds, about 670 (32%) were called active. Roughly 50% stayed inconclusive and do not appear here. Calls come from the whole dose curve; as a rule, active = well fitted inhibition curve with a large enough effect; inconclusive = small, poorly fitted or top-dose-only effect; inactive = no such curve, though single readings can be large or run the other way. The list shows a part of the results.
Experiment: CMV-Luciferase Counterscreen for Inhibitors of ATXN expression; note: nearly all actives have a fitted effect of over 55% in size
Settings: HEK-293 CMV-luciferase reporter, luminescence, 24 h; series mostly up to 57.5 µM; activity change, negative = inhibition: at the top concentration
% is set by controls: 0 for no effect and ±100 for the full control effect; potency is the fitted concentration of half-maximal effect.

Row | SMILES | activity change, negative = inhibition | Potency
1 | Cc1ccc(C)n1-c1ccc(C(=O)N2CCC(C(N)=O)CC2)cc1 | 4.95% [at 11.4 µM] (inactive) | –
2 | COc1cccc(CN(C)C(=O)CNC(=O)c2ccc(-c3ccccc3)cc2)c1OC | – | 5.01 µM (active)
3 | O=C(Nc1ccc(Cl)cc1)Nc1nc(-c2sccc2Br)cs1 | -3.64% (inactive) | –
4 | Cc1ccc(/C=C2\SC(=S)N(CCCC(=O)NC3CCCC3)C2=O)cc1 | – | 2.51 µM (active)
5 | O=C(NCC1CC1)c1ccc2c(c1)S(=O)(=O)c1cc(Cl)ccc1C2=O | -10.6% [at 11.4 µM] (inactive) | –
6 | CNc1ccc(Br)cc(C(=O)/C=C/c2ccc3c(c2)OCO3)c1=O | -5.4% [at 11.4 µM] (inactive) | –
7 | CS(=O)(=O)Nc1cccc(NC(=O)c2cccc3c(-c4cccc(C(N)=O)c4)coc23)c1 | -17.1% (inactive) | –
8 | CC[C@H]1CN2CCc3cc(OC)c(OC)cc3C2C[C@@H]1C[C@H]1NCCc2cc(OC)c(OC)cc21 (stereo not given in full) | – | 1.12 µM (active)
9 | O=C(NCc1ccccc1)C1=C[C@@H](c2csc3ccccc23)C[C@@H](OCCCCO)O1 | – | 3.55 µM (active)
10 | c1nc(CCO[C@H]2CCCCO2)cc2cc3c(cc12)OCO3 | – | 3.16 µM (active)
11 | O=c1cc(-c2ccccc2Cl)oc2c([N+](=O)[O-])c(O)cc(O)c12 | – | 1.26 µM (active)
12 | C[C@H]1O[C@@H](O[C@H]2[C@@H](O)C[C@H](O[C@H]3[C@@H](O)C[C@H](O[C@H]4CC[C@@]5(C)[C@H](CC[C@@H]6[C@@H]5C[C@@H](O)[C@]5(C)[C@@H](C7=CC(=O)OC7)CC[C@]65O)C4)O[C@@H]3C)O[C@@H]2C)C[C@H](O)[C@@H]1O | -12% (inactive) | –
13 | Cc1ccc(/C=C2\SC(=S)N(CCCC(=O)Nc3cccnc3)C2=O)cc1 | – | 3.98 µM (active)
14 | CCOC(=O)c1ccccc1NC(=O)CSc1nc2ccccc2c(=O)n1CCCN1CCOCC1 | – | 17.8 µM (active)
15 | Nc1ccc(OC(=O)Nc2ccc(O)cc2)cc1 | – | 12.6 µM (active)
16 | CCCCC(=O)N(CCOC)c1nnc(-c2ccccc2C)s1 | -14.2% (inactive) | –
17 | O=c1oc2ccccc2c(O)c1Cc1cc(Cl)c2cccnc2c1O | – | 10 µM (active)
18 | CCc1ccc(CNC(=O)c2cc3c(C)nc4ccccc4c3o2)cc1 | – | 10 µM (active)
19 | C=CCc1cccc(/C=N/NC(=O)CNc2ccccc2)c1O | – | 2 µM (active)
20 | O=C(CN(c1cccc(Br)c1)S(=O)(=O)c1ccccc1)N/N=C/c1cc([N+](=O)[O-])ccc1O | – | 10 µM (active)
21 | Cc1ccc(C(NC(=O)C2CCN(Cc3ccc(Cl)c(Cl)c3)CC2)c2ccccn2)cc1 (stereo not given) | – | 28.2 µM (active)
22 | O=C(N/N=C/c1cc(Br)cc([N+](=O)[O-])c1O)c1ccc(NC(=O)c2ccc(F)cc2)cc1 | – | 3.16 µM (active)
23 | COc1ccc([C@@]2(C(C)C)ON(c3ccccc3C(F)(F)F)C2=O)cc1 | -27.1% [at 11.4 µM] (inactive) | –
24 | Fc1ccc2[nH]c3c(N4CCc5ccccc5C4)ncnc3c2c1 | – | 2.82 µM (active)
25 | C=CCOC(=O)C1=C[C@@H](c2ccc3c(c2)OCO3)C[C@@H](OCCCCO)O1 | 5.8% (inactive) | –
26 | COc1cccc(/C=N/NC(=O)CSCC(=O)Nc2ccccc2)c1O | – | 1.26 µM (active)
27 | CC(C)N(C(=O)N1CCN(c2ccnc3cc(Cl)ccc23)CC1)C(C)C | – | 12.6 µM (active)
28 | Cn1c(=O)c2c(nc(CN3CCN(Cc4ccccc4)CC3)n2Cc2ccc(Cl)cc2)n(C)c1=O | – | 17.8 µM (active)

Row | SMILES | activity change, negative = inhibition | Potency
29 | O=C(/C=C/c1ccccc1[N+](=O)[O-])c1ccccc1Br | 44.2% [at 11.4 µM] (inactive) | –
30 | COc1cc(NC(=O)c2cc(-c3ccccc3)nc3c2cnn3C(C)C)cc(OC)c1OC | – | 3.16 µM (active)
31 | COC(/C(=N/O)c1ccc(Cl)cc1)c1ccccc1 (stereo not given) | -21.2% (inactive) | –
32 | Cc1cc(C(=O)CN2C(=O)c3ccccc3S2(=O)=O)c(C)n1CC1CCCO1 (stereo not given) | – | 0.501 µM (active)
33 | CC(=O)N(C1=C(Cl)C(=O)c2ccccc2C1=O)C1CCCCC1 | – | 12.6 µM (active)
34 | Cc1nc(N=C(N)N)nc2c(C)cccc12 | 17.6% (inactive) | –
35 | COc1ccccc1N1CCN(Cc2ccc(O)c3ncccc23)CC1 | – | 0.891 µM (active)
36 | COCc1ccc(CN2CCC(C(=O)Nc3cccc(-c4cccc(Cl)c4)c3)CC2)o1 | – | 14.1 µM (active)
37 | Oc1ccc(C[C@@H]2CNCCN2CCc2cc(C(F)(F)F)cc(C(F)(F)F)c2)cc1 | -21.2% [at 11.4 µM] (inactive) | –
38 | O=c1[nH]c(CN2CCN(c3ncccn3)CC2)nc2c(Br)cc(Br)cc12 | -16.4% [at 11.4 µM] (inactive) | –
39 | Cc1nc(-c2c(C(F)(F)F)noc2-c2ccc(O)cc2O)cs1 | – | 11.2 µM (active)
40 | Cc1nc(C(F)(F)F)c(C(=O)N/N=C(\N)c2ccccn2)s1 | – | 10 µM (active)
41 | O=C(NCc1ccco1)c1ccc(-c2cccc(Cl)c2)o1 | 34.1% (inactive) | –
42 | O=C1/C(=C/c2ccncc2)CCC/C1=C\c1ccncc1 | – | 8.91 µM (active)
43 | CC(=O)c1ccc(NC(=O)COC(=O)c2c3c(nc4ccccc24)/C(=C\c2cccs2)CCC3)cc1 | – | 17.8 µM (active)
44 | NC(N)=N/N=C/c1ccc2cccc(OCc3ccccc3)c2n1 | – | 22.4 µM (active)
45 | OC[C@@H]1CN(Cc2ccc(-c3ccccc3)cc2)C[C@H](n2cnc3c(Nc4ccccc4)ncnc32)O1 | – | 12.6 µM (active)
46 | Cc1cccc(/C=N/NC(=O)c2cccc(Cl)c2)n1 | -14.3% [at 11.4 µM] (inactive) | –
47 | Cc1nc2cc(NC(=O)CSc3nc4c(C)cccc4cc3C#N)ccc2s1 | -19.4% (inactive) | –
48 | Cc1cc2c(N=O)c(NO)ccc2[nH]1 | – | 10 µM (active)
49 | CC(C)CC(NC(=O)c1ccc(Cl)cc1)C(=O)OCC(=O)c1ccc2c(c1)NC(=O)CO2 (stereo not given) | – | 22.4 µM (active)
50 | O=C(COc1ccc(F)cc1)N/N=C/c1cccc2cccnc12 | – | 2.82 µM (active)
51 | Oc1ccc(N2CCN(c3ccnc4cc(Cl)ccc34)CC2)cc1 | – | 11.2 µM (active)
52 | O=C(NNC1=Nc2ccccc2SC1)c1ccc(Cl)cc1 | – | 1.78 µM (active)
53 | CN(C)CCOc1ccc(-c2c(-c3ccccc3)sc3ccccc23)cc1 | – | 22.4 µM (active)
54 | COc1ccc(CN(C)C(=O)c2cccc(NC(=O)CC3SC(N4CCCCC4)=NC3=O)c2)c(OC)c1 (stereo not given) | – | 10 µM (active)
55 | C=CCOc1ccc(CNc2ccc3[nH]c(=O)[nH]c3c2)cc1OC | 24.3% (inactive) | –

From PubChem BioAssay AID1745847 (National Center for Advancing Translational Sciences (NCATS), 2022)
